Counter-ions that a name gives are not always drawn.
What was measured:
Settings in all cases: compound concentration in added solution (µM; 5 µl added to 20 µl cells): 10; 18 h
A431 [1] = assay: LBPA endosome anti-LBPA integrated intensity (sum per cell), Z-score; higher = more LBPA staining
In short: (§1)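 In duplicate 384-well imaging plates, 3,500 HeLa MZ or A431 cells in 20 µl per well were seeded onto 5 µl of 10 µM compound solution. The cells were incubated for 18 h, fixed in 4% PFA and stained with 6C4 anti-LBPA antibody, filipin, propidium iodide and CellTracker green before four 20× images were acquired per well. Values are AcuityXpress-normalised Z-scores of per-cell integrated LBPA or filipin intensity, obtained by MetaXpress segmentation over the whole cell or in LBPA endosomes.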

HeLa MZ [2] = assay: as above
In short: as §1

A431 [3] = assay: whole-cell filipin (free cholesterol) integrated intensity, Z-score; higher = more cholesterol staining
In short: as §1

HeLa MZ [4] = assay: as above
In short: as §1

A431 [5] = assay: filipin (cholesterol) integrated intensity within LBPA endosomes, Z-score; higher = more cholesterol in LBPA endosomes
In short: as §1

HeLa MZ [6] = assay: as above
In short: as §1

SMILES	LBPA endosome anti-LBPA integrated intensity (z-score) (A431 [1])	LBPA endosome anti-LBPA integrated intensity (z-score) (HeLa MZ [2])	whole-cell filipin (z-score) (A431 [3])	whole-cell filipin (z-score) (HeLa MZ [4])	filipin (z-score) (A431 [5])	filipin (z-score) (HeLa MZ [6])
Nc1ccn([C@@H]2CS[C@H](CO)O2)c(=O)n1 [Lamivudine]	-0.481	-0.745	-0.233	-0.14	-0.498	-0.564
COc1cc(NS(=O)(=O)c2ccc(N)cc2)nc(OC)n1 [Sulfadimethoxine]	-0.522	-0.857	-0.62	0.132	-0.482	-0.404
COc1cc(NC(C)CCCN)c2ncccc2c1 (configuration not stated) [Primaquine diphosphate]	-0.0886	0.528	-0.291	-0.377	-0.187	0.116
CCCCNC(=O)NS(=O)(=O)c1ccc(C)cc1 [Tolbutamide]	-0.288	0.292	-0.409	-0.426	-0.47	-0.503
CCN(CC)CCc1nc(-c2ccccc2)no1 [Oxalamine citrate salt]	-0.387	0.162	-0.277	-0.546	-0.442	-0.374
C[C@]12C=CC(=O)C=C1CC[C@@H]1[C@@H]2C(=O)C[C@@]2(C)[C@H]1CC[C@]2(O)C(=O)CO [Prednisone]	-0.485	-0.977	-0.505	0.0271	-0.452	-0.412
CNCC(O)c1ccc(OC(=O)C(C)(C)C)c(OC(=O)C(C)(C)C)c1 (configuration not stated) [Dipivefrin hydrochloride]	0.303	-0.643	1.75	0.0389	0.224	0.0222
CC(c1cc2ccccc2s1)N(O)C(N)=O (configuration not stated) [Zileuton]	-0.514	-0.465	-0.358	-0.366	-0.391	-0.425
N[C@H]1CONC1=O [(S)-(-)-Cycloserine]	-0.455	-0.138	-0.147	-0.221	-0.457	-0.283
CC1=Nc2ccc(Cl)cc2S(=O)(=O)N1 [Diazoxide]	-0.529	-1.17	-0.801	-0.471	-0.542	-0.481
CN[C@@H]1[C@@H](O)[C@@H](O[C@@H]2[C@@H](O)[C@H](O[C@H]3OC(CN)=CC[C@H]3N)[C@@H](N)C[C@H]2N)OC[C@]1(C)O [Sisomicin sulfate]	-0.541	-0.481	-0.622	-0.546	-0.517	-0.45
Cc1nc2ccccn2c(=O)c1CCN1CCC(C(=O)c2ccc(F)cc2)CC1 [Pirenperone]	1.82	2.56	1.36	1.21	1.54	2.01
COc1ccc(OC)c(C(O)CNC(=O)CN)c1 (configuration not stated) [Midodrine hydrochloride]	-0.477	-0.609	-0.887	-1.05	-0.605	-0.723
CC(C)(C)NC(=O)[C@@H]1C[C@@H]2CCCC[C@@H]2CN1C[C@@H](O)[C@H](Cc1ccccc1)NC(=O)[C@H](CC(N)=O)NC(=O)c1ccc2ccccc2n1 [Saquinavir mesylate]	0.938	0.684	1.12	0.276	0.903	0.906
O=C(O)COCCN1CCN(C(c2ccccc2)c2ccc(Cl)cc2)CC1 (configuration not stated) [Cetirizine dihydrochloride]	-0.494	-0.434	-0.716	-0.836	-0.508	-0.525
Clc1ccc2c(c1)CCc1cccnc1C2=C1CCNCC1 [Desloratadine]	3.93	2.5	1.63	0.223	2.69	2.81
CN1CCOC(c2ccccc2)c2ccccc2C1 (configuration not stated) [Nefopam hydrochloride]	-0.544	-0.0559	-0.752	-0.617	-0.509	-0.197
COc1cc(N)c(Cl)cc1C(=O)NC1CCN(Cc2ccccc2)CC1 [Clebopride maleate]	0.365	2.01	-0.171	0.217	0.0875	0.539
CCN(CCCc1ccccc1)CCCc1ccccc1 [Alverine citrate salt]	2.06	1.56	1.13	-0.0321	1.44	0.403
CCCc1nc(C)c2c(=O)nc(-c3cc(S(=O)(=O)N4CCN(CC)CC4)ccc3OCC)[nH]n12 [Vardenafil]	-0.314	1.35	0.127	0.375	-0.156	0.224
O=C(N/N=C/c1ccc([N+](=O)[O-])o1)c1ccc(O)cc1 [Nifuroxazide]	-0.723	-1.67	-0.848	-0.476	-0.646	-0.646
CC(=O)CC(c1ccccc1)c1c(O)c2ccccc2oc1=O (configuration not stated) [Warfarin]	-0.409	0.393	0.206	0.0343	-0.461	-0.372
CCC(=O)[C@@]1(C)[C@H](C)C[C@H]2[C@@H]3CCC4=CC(=O)C=C[C@]4(C)[C@H]3[C@@H](O)C[C@@]21C [Rimexolone]	-0.0932	0.328	0.343	-0.0902	-0.235	-0.418
NS(=O)(=O)c1cc2c(cc1Cl)NC(CC1CCCC1)NS2(=O)=O (configuration not stated) [Cyclopenthiazide]	-0.58	-0.971	-0.203	-0.467	-0.442	-0.628

SMILES	LBPA endosome anti-LBPA integrated intensity (z-score) (A431 [1])	LBPA endosome anti-LBPA integrated intensity (z-score) (HeLa MZ [2])	whole-cell filipin (z-score) (A431 [3])	whole-cell filipin (z-score) (HeLa MZ [4])	filipin (z-score) (A431 [5])	filipin (z-score) (HeLa MZ [6])
CN1CCCCC1CCN1c2ccccc2Sc2ccc([S+](C)[O-])cc21 (configuration not stated) [Mesoridazine besylate]	0.975	2.18	0.066	0.244	0.618	1.37
CN1CCCN=C1/C=C/c1cccc(O)c1 [Oxantel pamoate]	-0.563	-0.852	-0.857	-0.729	-0.5	-0.659
CC(C)NCC(O)COc1ccc(CCOCC2CC2)cc1 (configuration not stated) [Betaxolol hydrochloride]	2.57	2.19	0.139	-0.283	0.614	0.292
Cc1ccc(-c2ncc(Cl)cc2-c2ccc(S(C)(=O)=O)cc2)cn1 [Etoricoxib]	-0.471	-1.03	-0.752	-0.603	-0.543	-0.516
CN(C)C(=O)C(CCN1CCC(O)(c2ccc(Cl)cc2)CC1)(c1ccccc1)c1ccccc1 [Loperamide hydrochloride]	2.04	1.35	0.703	1.87	3.45	3.57
COc1cc(-c2ccc(=O)[nH]n2)ccc1OC(F)F [Zardaverine]	-0.319	0.0365	0.286	0.356	-0.298	-0.332
CCS(=O)(=O)CCn1c([N+](=O)[O-])cnc1C [Tinidazole]	-0.319	-0.148	-0.195	-0.143	-0.394	-0.524
Cc1cnc(NC(=O)C2=C(O)c3ccccc3S(=O)(=O)N2C)s1 [Meloxicam]	-0.49	0.298	-0.567	-0.195	-0.477	-0.459
CCOC(=O)C1=C[C@]2(CC)CCCN3CCc4c(n1c1ccccc41)[C@@H]32 [Vinpocetine]	-0.0891	0.52	-0.413	-0.464	-0.326	-0.0256
Nc1nc(N)c2nc(-c3ccccc3)c(N)nc2n1 [Triamterene]	0.172	-1.01	-0.647	-1.14	-0.443	-0.487
NNCCc1ccccc1 [Phenelzine sulfate]	-0.403	-0.966	-0.414	-0.115	-0.439	-0.425
Cc1c(N(C)CS(=O)(=O)O)c(=O)n(-c2ccccc2)n1C [Dipyrone]	-0.646	-1.3	-0.336	-0.214	-0.539	-0.551
CC[C@H](C)[C@H](N)C1=N[C@H](C(=O)N[C@@H](CC(C)C)C(=O)N[C@H](CCC(=O)O)C(=O)N[C@H](C(=O)N[C@H]2CCCCNC(=O)[C@H](CC(N)=O)NC(=O)[C@@H](CC(=O)O)NC(=O)[C@H](Cc3cnc[nH]3)NC(=O)[C@@H](Cc3ccccc3)NC(=O)[C@H]([C@@H](C)CC)NC(=O)[C@@H](CCCN)NC2=O)[C@@H](C)CC)CS1 [Bacitracin]	-0.168	0.277	-0.0253	0.293	-0.368	-0.388
NC(N)=Nc1nc(CSCC/C(N)=N/S(N)(=O)=O)cs1 [Famotidine]	-0.5	-0.604	-0.838	-0.898	-0.447	-0.623
N[C@@H](C(=O)N[C@@H]1C(=O)N2C(C(=O)O)=C(Cl)CS[C@H]12)c1ccccc1 [Cefaclor hydrate]	-0.551	-0.828	-0.722	-0.368	-0.522	-0.558
COc1ccccc1O [Guaiacol]	-0.278	0.0632	0.299	-0.2	-0.335	-0.255
N/C(=N\C(=O)c1nc(Cl)c(N)nc1N)NCc1ccccc1 [Benzamil hydrochloride]	0.224	1.13	0.167	0.672	-0.0522	0.566
c1ccc(CNc2ncnc3nc[nH]c23)cc1 [Aminopurine, 6-benzyl]	-0.375	-0.475	-0.69	-0.144	-0.46	-0.279
CC(CN(C)C)CN1c2ccccc2CCc2ccccc21 (configuration not stated) [Trimipramine maleate salt]	2.39	1.13	1.92	0.599	2.57	1.53
CCCC(=O)Nc1ncnc2c1ncn2[C@@H]1O[C@@H]2COP(=O)(O)O[C@H]2[C@H]1OC(=O)CCC [Bucladesine sodium salt]	-0.466	-0.34	-0.132	0.0614	-0.405	-0.372
Nc1ccc(S(=O)(=O)Nc2ccc(Cl)nn2)cc1 [Sulfachloropyridazine]	-0.463	-0.899	-0.227	-0.78	-0.494	-0.56
CC(=O)O[C@]1(C(C)=O)CC[C@H]2[C@@H]3C=C(Cl)C4=CC(=O)CC[C@]4(C)[C@H]3CC[C@@]21C [Chlormadinone acetate]	0.021	2.23	0.739	1.32	0.102	0.534
CN1CCN(CC(=O)N2c3ccccc3C(=O)Nc3cccnc32)CC1 [Pirenzepine dihydrochloride]	-0.619	-0.294	-1.05	-0.725	-0.555	-0.529
